According to PubChem BioAssay AID493027 (The Scripps Research Institute Molecular Screening Center, 2011):
Out of some 2,000 compounds screened, about 45 (2%) were called active. The sample as a whole holds a higher share of actives than the screen did. Unmarked numbers belong to inactive results.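 How the source made its calls: active means inhibition above the screen-wide mean inhibition plus 3 SD (cut at about 44% in these data); inactive means the rest.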

target: Perilipin-1 (Homo sapiens) + 1-acylglycerol-3-phosphate O-acyltransferase ABHD5 (Homo sapiens) (UniProt O60240+Q8WTS1); test: ABHD5-PLIN1 interaction inhibitors, pilot screen, cell lysate, split luciferase complementation, luminescence, NIH validation set (AID 493027);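 further: 0% = DMSO wells with the 100% control not disclosed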; details: split G. princeps luciferase complementation, 4 h; at 7.9 µM, active compounds read high
Sequence (O60240 whole entry, looked up): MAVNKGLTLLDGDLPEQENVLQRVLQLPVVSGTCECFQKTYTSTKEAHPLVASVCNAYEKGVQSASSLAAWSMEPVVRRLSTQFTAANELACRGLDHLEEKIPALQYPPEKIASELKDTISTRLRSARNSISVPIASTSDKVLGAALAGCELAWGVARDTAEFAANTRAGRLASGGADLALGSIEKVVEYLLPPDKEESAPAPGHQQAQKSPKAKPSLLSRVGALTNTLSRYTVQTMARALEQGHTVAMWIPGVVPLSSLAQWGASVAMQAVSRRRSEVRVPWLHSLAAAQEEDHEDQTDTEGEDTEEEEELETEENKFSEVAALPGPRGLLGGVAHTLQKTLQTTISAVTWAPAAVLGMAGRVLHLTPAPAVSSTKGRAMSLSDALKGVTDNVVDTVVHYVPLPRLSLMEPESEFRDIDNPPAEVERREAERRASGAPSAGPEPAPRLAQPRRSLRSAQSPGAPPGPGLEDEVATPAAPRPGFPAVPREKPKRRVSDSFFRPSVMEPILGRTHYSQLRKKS
Sequence (Q8WTS1 whole entry, looked up): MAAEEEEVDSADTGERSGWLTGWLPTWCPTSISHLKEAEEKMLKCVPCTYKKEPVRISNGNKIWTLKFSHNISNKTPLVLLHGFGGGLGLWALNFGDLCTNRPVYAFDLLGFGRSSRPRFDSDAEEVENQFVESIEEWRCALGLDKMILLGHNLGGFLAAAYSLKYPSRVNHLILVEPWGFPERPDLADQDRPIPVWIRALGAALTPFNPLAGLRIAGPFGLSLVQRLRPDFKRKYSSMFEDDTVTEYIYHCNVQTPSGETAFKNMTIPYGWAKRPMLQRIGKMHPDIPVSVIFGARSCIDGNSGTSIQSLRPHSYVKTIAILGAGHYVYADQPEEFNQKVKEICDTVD

Point of comparison: `COc1cc2c(cc1OC)CN(Cc1ccc(C)s1)CC2`, inhibition 2.36%. Against it:
- Cc1nc(C)c(C)nc1C — lower, -2.64%
- O=C1CCCCCN1Cc1ccccc1 — lower, -0.49%
- CC1(C)CC(CC(=O)Nc2nccs2)(c2ccccc2)CCO1 (configuration not stated) — lower, -1.2%
- COc1ccc(-c2nc(NC(C)=O)sc2-c2ccc(OC)cc2)cc1 — higher, 11.4%
- COc1ccc(C2C(=O)c3ccccc3C2=O)cc1 — lower, -2.92%
- NS(=O)(=O)c1ccc(CNC(=O)c2cc(-c3ccccc3)nc3ccccc23)cc1 — higher, 10.2%
- CCOc1ccc2nc(NC(=O)NC3CCCCC3)sc2c1 — lower, -5.14%
- CCOc1cccc(N2C(=O)CC(N(CCc3ccc(OC)c(OC)c3)C(=O)CC)C2=O)c1 (configuration not stated) — lower, -6.24%
- COC(=O)c1ccc(=O)n(Cc2ccco2)c1 — higher, 12.2%
- COCCCN1C(=O)/C(=C\c2cccs2)C(C(=O)OC)=C1C — higher, 3.99%
- CN=C1c2cc3cc(OC)ccc3n2CCN1C — higher, 3.44%
- Oc1[nH]c2ccccc2c1N=Nc1ccccc1 — lower, -0.17%
- COC(=O)c1cc(COc2ccc3ccc(=O)oc3c2)c(C)o1 — lower, -9.09%
- Cc1ccccc1C(=O)NCC(=O)O — lower, 0.22%
- COc1ccc(CCNC(=O)c2ccc(Cl)cc2)cc1OC — lower, -5.87%
- CC(CN1c2ccccc2Sc2ccccc21)N(C)C (configuration not stated) — lower, -9.88%
- CN(C)CCCN1c2ccccc2Sc2ccccc21 — lower, -3.33%
- CC(=O)N(C(C)=O)c1nc2nc(C)cc(C)n2n1 — lower, -0.49%
- OC(C#CCN1CCCC1)(c1ccccc1)c1cccnc1 (configuration not stated) — lower, 0.07%
- COc1ccc(Cc2nc(-c3ccc(Br)cc3)no2)cc1 — lower, -12%
- CCOc1ccc(CC2CCC(=O)NC2=O)cc1 (configuration not stated) — higher, 3.55%
- O=Cc1ccc(OC(=O)c2cccnc2)cc1 — lower, -5.64%
- Fc1ccc(-n2cc(CNCCc3ccccn3)c(-c3ccccc3Cl)n2)cc1 — lower, 1.9%
- CC(C)(C)OC(=O)N1CC(O)CC1C(=O)OCC(=O)c1ccc(Cl)cc1 (configuration not stated) — lower, -9.04%
- CC(C)=CCC/C(C)=C/CC/C(C)=C/CC/C(C)=C/CC1=C(C)C(=O)c2ccccc2C1=O — higher, 18.4%
- CCNC1=C(Cl)C(=O)c2ccccc2C1=O — lower, -12.7%
- COc1ccc2[nH]c3c(=O)n(/N=C/[C@H]4C(C)C=C(C)CC4C)c(=O)[nH]c3c2c1 (some centres not stated) — higher, 23.9%
- COc1ccc(CCNC(=O)c2c(O)c3c([nH]c2=O)CCCC3)cc1 — higher, 3.26%
- COc1ccc(C(=O)OCc2cc3cccc(C)c3[nH]c2=O)cc1 — lower, -1.47%
- Cc1cc(-c2nn(-c3ccccc3F)cc2CN2CCC(O)CC2)c(C)s1 — lower, -2.82%
- COc1cc2c3c(c1)C(C)CC(C)(C)N3C(=O)C2=O (configuration not stated) — higher, 6.69%
- COc1cc2c3c(c1)C1(C(=O)N3C(C)(C)C=C2C)C(C#N)=C(N)Oc2cc(C)oc(=O)c21 (configuration not stated) — lower, -0.82%
- CS(=O)(=O)Nc1cccc(C(=O)CC2(O)C(=O)Nc3ccc(Br)cc32)c1 (configuration not stated) — lower, -3.35%
- COc1cc2c(cc1OC)-c1nnc(C)n1C(C)(C)C2 — lower, -2.21%
- COc1ccccc1C(CC(=O)Nc1ccccc1C)c1ccc(OC(C)C)cc1 (configuration not stated) — lower, 0.34%
- COc1ccc(CNCCC(c2ccc(F)cc2)c2ccc(OC(C)C)cc2)cc1OC (configuration not stated) — lower, -6.56%
- CC(C)C12CN3CC(C(C)C)(CN(C1)C3c1ccccc1)C2O (configuration not stated) — lower, -10.6%
- Cn1c(=S)n(C)c2ccccc21 — lower, -7.95%
- COc1ccc2cc(C(=O)OC(C)C)sc(=O)c2c1OC — higher, 3.53%
- COc1cccc(OCc2cc(C3Nc4ccccc4C(=O)N3Cc3ccco3)ccc2OC)c1 (configuration not stated) — higher, 42.9%
- O=C(O)c1cc(-c2ccccc2)nc2ccccc12 — lower, -6.78%
- CCCOc1ccc(-c2cc(C(=O)NCC3CCCO3)c3ccccc3n2)cc1 (configuration not stated) — lower, -2.49%
- COc1cc2cc(C)nc(Cc3cccc4ccccc34)c2cc1OC — higher, 16.5%
- COc1ccc(C2C3C(C)=NN=C3CC(C)(O)C2C(C)=O)cc1 (configuration not stated) — lower, -2.63%
- Oc1[nH]c2ccccc2c1C1=NCCCC1 — lower, -6.01%
- O=C(Cc1ccccc1[N+](=O)[O-])NCCCN1CCOCC1 — lower, -7.14%
- CC(=O)N(CCC(Cc1ccccc1)c1ccco1)Cc1ccco1 (configuration not stated) — higher, 40.8%
- COc1ccccc1C(CCN(Cc1ccccc1)C(C)=O)c1ccco1 (configuration not stated) — higher, 9.44%
- CCOc1ccc2ccccc2c1CNc1nnnn1C — lower, -8.53%
- COc1ccc(C(=O)Nc2nc3ccccc3c(=O)[nH]2)cc1 — lower, -4.92%
- CC(=O)Oc1ccc(C(=O)O)cc1OC(C)=O — lower, 2.2%
- CCC1(c2ccccc2)NC(=S)N(c2ccc(C)c(C)c2)N1 (configuration not stated) — lower, -0.55%
- CC(=O)/C=C/c1ccc(C)o1 — higher, 18.2%
- COc1cccc2c(=O)c3ccccc3oc12 — lower, -14.7%
- CCc1ccc(/C=C2\SC(=S)N(CCC(=O)N3CCN(C)CC3)C2=O)cc1 — lower, -12.7%
- O=c1c2ccccc2nnn1Cc1cccc2ccccc12 — higher, 7.22%
- COc1ccccc1C(=O)c1cc2ccc(O)cc2oc1=O — higher, 4.61%
- COc1ccccc1/C=C/C(=O)c1c2c(c(C)[nH]c1=O)CCCC2 — higher, 28.8%
- O=C1C(Cc2ccccc2)NC(=S)N1c1ccccc1 (configuration not stated) — lower, -13.4%
- Cc1ccc2c(c1)OC(=O)CC2c1ccccc1 (configuration not stated) — lower, -5.39%
- Oc1ccccc1OCCOc1ccccc1OCCOc1ccccc1O — higher, 8.26%
- Cc1cccc(OCC(=O)Nc2ccc(C(=O)NCC(C)C)cc2)c1 — lower, -6.6%
- CC(=O)CCc1oc2ccccc2c1-c1ccccc1 — lower, -1.83%
- CCCCc1oc2ccccc2c1C(=O)c1cc(I)c(OCCN(CC)CC)c(I)c1 — lower, -6.98%
- O=C(N1CCCCC1)C1(c2ccccc2)CCOCC1 — lower, -5.12%
- Cc1cc(O)c2/c(=N\N)c(-c3csc(C)n3)coc2c1 — higher, 5.2%
- COc1cc(/C=C(\C#N)C(=O)N2CCc3ccccc32)ccc1O — higher, 42.5%
- COC(=O)c1ccc2c(c1)C(=O)/C(=C/c1ccc(O)cc1)O2 — higher, 7.53%
- CCc1ccc(/C=C2\Oc3cc(OC(=O)N4CCOCC4)ccc3C2=O)cc1 — higher, 17.4%
- O=C(O)CCSc1nc2ccccc2s1 — lower, 0.7%
- CC[n+]1c(C)sc2cc(C)ccc21 — lower, 0.88%
- O=C(OCCN1CCCC1)C1(c2ccccc2)CCCC1 — lower, -8.49%
- Cc1nc(C(=O)Nc2ccccc2Cl)cc2c1[nH]c1ccccc12 — lower, -0.62%
- COc1ccc(NC(=O)C2C(=O)N(CCO)C3(C)CC2c2ccccc2O3)cc1 (configuration not stated) — lower, -10.9%
- O=C(Nc1cccc(Oc2c(F)c(F)c(F)c(F)c2F)c1)N1C[C@@H]2C[C@@H](C1)c1cccc(=O)n1C2 — higher, 9%
- COc1ccc(Cc2noc(CN(C)CC3(N4CCOCC4)CCCCC3)n2)cc1OC — lower, -1.95%
- Cn1cc(C2N3CC4(C)CN2CC(C)(C3)C4=O)c2ccccc21 (configuration not stated) — lower, -7.09%
- C[C@H](NC(=O)Nc1ccccc1F)C(=O)O — lower, -0.07%
- O=P(O)(O)CP(=O)(O)O — lower, -4.16%
- COc1cc(/C=C/C(=O)O)cc(S(=O)(=O)NCCCO)c1OC — lower, -7.07%
- O=C(Nc1ccccc1)OCC1CCCN2CCCCC12 (configuration not stated) — lower, -5.9%
- O=C(NCc1ccccc1Cl)NC(=O)c1ccccc1 — lower, -2.42%
- CCCCNC(=O)NS(=O)(=O)c1ccc(C)cc1 — lower, -10.7%
- CNS(=O)(=O)c1ccc(C)cc1 — lower, -13.4%
- COc1ccc(NC(=O)C2CCCN2C(=O)OC(C)(C)C)cc1 (configuration not stated) — lower, -11.3%

`O=C1C=CC(=O)C(C2=C3C(=O)N(CCc4ccccc4)CC(=O)N3CCC2)=C1` was tested, and the inhibition was 68.9% (active).
In the case of `COc1ccc(C2=CC(=O)C=CC2=O)cc1`, the inhibition is reported as 73.7% (active).
`COC(=O)C1=C(C)N(Cc2ccco2)C(=O)/C1=C\c1ccc([N+](=O)[O-])cc1` was tested, and the inhibition was 86% (active).
In the case of `CCN1/C(=C/C=C/C=C/c2sc3ccccc3[n+]2CC)Sc2ccccc21`, the inhibition is reported as 52.7% (active).
In the case of `CC1=CC(=O)c2ccccc2C1=O`, the inhibition is reported as 44.4% (active).
With `CCOc1cc2c3c(c1)C(C)=CC(C)(C)N3C(=O)C2=O` the inhibition was 43.5% (active).
In the case of `COc1ccc(CN(CCC(c2ccccc2)c2ccc(OC(C)C)cc2)C(=O)CCl)cc1OC` (configuration not stated), the inhibition is reported as 64.4% (active).
In the case of `COC(=O)c1cc(-c2ccc(C)o2)nc2ccccc12`, the inhibition is reported as 78% (active).
For `O=C(c1ccco1)N(CCC(c1ccccc1)c1ccco1)Cc1ccco1` (configuration not stated), the inhibition was 56.6% (active).
With `CC(C)N1C(=O)/C(=C\c2nc3ccccc3c(=O)[nH]2)c2ccccc21` the inhibition was 70.2% (active).
`O=C(Nc1ccc(Oc2c(F)c(F)c(F)c(F)c2F)cc1)OC1CCN2Cc3ccccc3N=C12` (configuration not stated) was tested, and the inhibition was 71.9% (active).
For `COc1cccc(/C=C/C(=O)c2c(O)cc(C)oc2=O)c1O`, the inhibition was 47.8% (active).
For `CCc1oc2ccccc2c1C(=O)c1cc(Br)c(O)c(Br)c1`, the inhibition was 57.3% (active).
For `COc1ccccc1C(=O)Oc1ccc2c(c1)O/C(=C\c1ccncc1)C2=O`, the inhibition was 45.6% (active).
`COc1ccc2c(c1)C=CC1(O2)N(CCO)c2ccccc2C1(C)C` (configuration not stated) was tested, and the inhibition was 45.5% (active).
For `Cc1ccc(S(=O)(=O)N[C@@H](Cc2ccccc2)C(=O)CCl)cc1`, the inhibition was 82.3% (active).
